Reference: PubChem BioAssay (NCI)
Compounds without any hit were thinned out: in the full panel of roughly 83,000, 20% have a hit.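 Negative percent growth values reflect cell death: -40 means 40% of the cells present at the start died, and -100 means all died.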 Values without a mark were called inactive. Activity calls are given as the source filed them. The calls were made as follows: active = growth percent below 10; inactive = the rest.

Assays:
Assay in all cases: NCI-60 one-dose screen, 48 h (100 = growth as untreated, 0 = no growth, -100 = all killed)
Conditions in all cases: 10 µM unless noted
DU-145 prostate = system: DU-145 prostate
K-562 leukemia = system: K-562 leukemia
MALME-3M melanoma = system: MALME-3M melanoma
MDA-MB-231 breast = system: MDA-MB-231 breast
RXF 393 renal = system: RXF 393 renal
SF-268 CNS = system: SF-268 CNS
SF-295 CNS = system: SF-295 CNS
SF-539 CNS = system: SF-539 CNS
UACC-257 melanoma = system: UACC-257 melanoma
M14 melanoma = system: M14 melanoma
HCT-15 colon = system: HCT-15 colon
HT29 colon = system: HT29 colon
SNB-75 CNS = system: SNB-75 CNS
SNB-19 CNS = system: SNB-19 CNS
U251 CNS = system: U251 CNS
PC-3 prostate = system: PC-3 prostate
SK-MEL-5 melanoma = system: SK-MEL-5 melanoma
UACC-62 melanoma = system: UACC-62 melanoma
LOX IMVI melanoma = system: LOX IMVI melanoma
SK-MEL-28 melanoma = system: SK-MEL-28 melanoma

SMILES	growth (DU-145 prostate)	growth (K-562 leukemia)	growth (MALME-3M melanoma)	growth (MDA-MB-231 breast)	growth (RXF 393 renal)	growth (SF-268 CNS)	growth (SF-295 CNS)	growth (SF-539 CNS)	growth (UACC-257 melanoma)	growth (M14 melanoma)	growth (HCT-15 colon)	growth (HT29 colon)	growth (SNB-75 CNS)	growth (SNB-19 CNS)	growth (U251 CNS)	growth (PC-3 prostate)	growth (SK-MEL-5 melanoma)	growth (UACC-62 melanoma)	growth (LOX IMVI melanoma)	growth (SK-MEL-28 melanoma)
CC(C)NC(=O)c1cc(-c2ccc(NC(=O)Nc3ccc(F)cc3)cc2)nc2cccnc12	114%	110%	118%	97.8%	123%	109%	97.7%	102%	102%	102%	99.5%	104%	101%	99.9%	104%	96.7%	101%	96%	98%	107%
CN1CC[C@@H]2[C@@]3(C)CC[C@H](O)C(C)(C)[C@@H]3CC[C@@]2(C)[C@]2(C)CC[C@@]3(CO)CCC(C)(C)C[C@@H]3C12 (stereo not given in full)	103%	21.5%	84.3%	85%	77.2%	96.7%	104%	74.9%	49.1%	58.6%	72.7%	40.3%	87.7%	94.5%	73.9%	79.6%	95.6%	93%	84.8%	88%
O=C(CCCCCCN1CC(=O)N2[C@@H](C3CC3)c3[nH]c4ccccc4c3C[C@H]2C1=O)NO	70.9%	21.5%	10.1%	83.7%	76.5%	93.6%	74.9%	60.7%	41.9%	60.2%	92.9%	78.3%	58.7%	68.4%	53.1%	74.7%	44.1%	31.8%	33.2%	32.3%
CC(=O)c1c([Si](C)(C)C)c2cc(C#N)ccn2c1C(=O)c1ccc(Br)cc1	99.9%	82.4%	92.9%	85.4%	78.5%	79.1%	90.9%	95.5%	101%	97.4%	85.1%	67.8%	95.1%	86.9%	93.2%	76%	91.2%	74.9%	99.6%	92.1%
NC1=NC2(CCCC2)N(c2ccc(S(=O)(=O)Nc3nccs3)cc2)C(N)=N1	111%	96.5%	101%	100%	104%	105%	104%	95%	101%	108%	100%	109%	112%	100%	104%	102%	100%	98.9%	99%	105%
O=C1Nc2ccc(F)cc2/C1=C\C(=O)c1ccc(NS(=O)(=O)c2ccccc2)cc1	92.1%	49.1%	79.7%	90.4%	72.3%	97.9%	96.4%	97.5%	95.9%	90.7%	59.7%	81%	76.1%	95.6%	94.1%	92%	97.3%	77.7%	21.4%	105%
CCNC(=O)Oc1ccc(/C(=C(/C)c2ccc(OC)cc2)c2ccc(OCCN3CCCCCC3)cc2)cc1	76%	2.3% (active)	-3.44% (active)	46.8%	12.3%	64%	-20.9% (active)	18.4%	-32.4% (active)	-73.3% (active)	-25.8% (active)	10.5%	59.4%	61%	38.8%	31.3%	78.5%	41%	-6.62% (active)	19.8%
CCCCCC[n+]1ccc(SCC(=O)n2ccc3ccccc32)c2ccccc21	94.1%	51.7%	91.4%	89.5%	113%	101%	82.2%	96.3%	100%	89%	94.3%	84%	100%	86.8%	94.4%	83.7%	88.7%	73.3%	91.5%	106%
O=C1Nc2cc(Cl)ccc2/C1=C\c1ccc(OCc2ccccc2)cc1	101%	93.1%	115%	104%	114%	94.5%	115%	94.5%	116%	96.2%	95%	105%	73.3%	103%	104%	88.2%	97.2%	95.9%	92.7%	103%
CC(=O)OC[C@]12CC[C@@H](C(=O)/C=C/c3cccnc3)[C@@H]1[C@H]1CC[C@@H]3[C@@]4(C)CC[C@H](OC(C)=O)C(C)(C)[C@@H]4CC[C@@]3(C)[C@]1(C)CC2	45.7%	13.1%	-66.3% (active)	-40.5% (active)	-71.6% (active)	42.2%	29.7%	-52.7% (active)	-4.75% (active)	12.2%	-53% (active)	6.53% (active)	54.3%	46.6%	23.4%	19.9%	-96.2% (active)	-4.76% (active)	-84% (active)	-56.4% (active)
CCN(CC)CCOc1ccc(C(=C(c2ccccc2)C2CCCC2)c2ccc(OCCN(CC)CC)cc2)cc1	38.3%	8.22% (active)	-0.396% (active)	24.7%	-33.4% (active)	25.5%	60.6%	9.14% (active)	14.3%	30.8%	-70.2% (active)	-5.44% (active)	10.3%	14.6%	20.5%	14.6%	-82.4% (active)	-74.7% (active)	-56.6% (active)	29%
O=C(Nc1ccccc1)Nc1nc2ccc([N+](=O)[O-])cc2[nH]1	56.3%	43.4%	40.1%	74.9%	60%	71.5%	66.3%	61.7%	57.4%	58.2%	40.9%	84.4%	84.9%	66.3%	55.5%	45.8%	40.4%	44%	57.2%	61.6%
CCN(CC)CCOc1ccc(C(=C(C)Cc2ccc(OC)cc2)c2ccc(OCCN(CC)CC)cc2)cc1	74.5%	-4.16% (active)	-75.5% (active)	55.4%	41.9%	70%	52.8%	-45.9% (active)	62.6%	-53.6% (active)	7.13% (active)	-4.07% (active)	76.5%	74.4%	9.54% (active)	66.2%	31.1%	-37.6% (active)	-80.7% (active)	-82% (active)
O=c1[nH][nH]c(-c2ccc(F)cc2)c1-c1nc2ccccc2s1	104%	98.1%	84%	85%	99.7%	98.1%	103%	94.8%	107%	89.1%	85%	110%	88.4%	80.5%	98.8%	90.3%	98.8%	81.8%	93.1%	97.7%
